Consider 40 compounds from PubChem BioAssay (Tox21).

A number with no mark means an inactive call. A call without a number means that no potency is given here. Calls of active or inactive are those of the source. Calls come from the whole dose curve; as a rule, active = well fitted activation curve with a large enough effect in the repeat runs; inconclusive = weak or mixed curves; inactive = flat fitted curve, though single readings scatter.

This assay is described as follows: A CellTox Green Cytotoxicity Assay to monitor cytotoxicity in HEK293 cells - 0 hour (AID 1224869). Note: nearly all actives have a fitted effect of over 50% in size. The note with it: CellTox Green fluorescence; series mostly up to 76.8 µM. An excerpt: National Center for Advancing Translational Sciences [NCATS]
NIH Chemical Genomics Center [NCGC]
U.S. Environmental Protection Agency [EPA]
National Institutes of Environmental Health Sciences [NIEHS]
National Toxicology Program [NTP]
Cell-based models are critical for drug discovery. Determining the natural cytotoxic effects resulting from test compounds is an essential research activity. A CellTox Green Cytotoxicity Assay to monitor cytotoxicity in real time of continues cell culture during 40 hours of the compound treatment was used to screen Tox21 10K library compounds in Hek293 cells. CellTox Green Cytotoxicity Assay is a nonlytic, homogeneous, biofluorescent method to measure cytotoxicity in cell culture after experimental manipulation. The assay system uses a proprietary asymmetric cyanine dye that is excluded from viable cells but preferentially stains the dead cell's DNA. […] Viable cells produce no appreciable increases in fluorescence. Therefore, the fluorescence signal produced by the binding interaction with dead cell DNA is proportional to cytotoxicity.
The mixture of Hek293 cell suspension and reagents were dispensed at 600cells/6 ul/well in 1536-well tissue culture treated black solid bottom plates using a Multidrop dispenser. After the assay plates were incubated at a 37 C/5% CO2 incubator for 5 hours, 23 nL of compounds dissolved in DMSO, positive and negative controls was transferred to the assay plate by a pintool work station. The plates were incubated at 37 C for 40 hours. The fluorescence intensity were measured at 0h, 8h, 16h, 24h, 32h and 40h time points using ViewLux plate reader during compound treatment.
With `O=C(O)[C@H](O)[C@@H](O)[C@H](O[C@@H]1O[C@H](CO)[C@H](O)[C@H](O)[C@H]1O)[C@H](O)CO`, the Potency result was “inactive”.
Still for that read-out and setting: with `CC[N+](CC)(CC)CCOC(=O)C(C1CCCC1)C1CCCC1` the entry was “inactive”; with `Cc1ccc(O)c(O)c1`, “inactive”.
Same read-out and setting: with `CCCCC(CC)COC(=O)CCCCC(=O)OCc1ccccc1` (stereo not given) the entry was “inactive”.
`Cc1c2ccccc2c(C)c2c1ccc1ccccc12`: the Potency entry is “inactive”.
Regarding `CC(C)CCOC(=O)/C=C/c1ccccc1`, the Potency result was “inactive”.
On the same count and under the same terms, with `CCO[Si](OCC)(OCC)OCC` the entry was “inactive”.
Same read-out and setting: with `CCCCCCCCCCCCOC(=O)c1ccc(O)cc1` the entry was “inactive”; with `COc1cccc(OC)c1C(=O)O`, “inactive”; with `Cc1nc(-c2ccc(Cl)cc2)oc1COC(C)(C)C(=O)O`, “inactive”.
`Cc1cc(-c2ccc(N=Nc3cc(S(=O)(=O)O)c4ccccc4c3N)c(C)c2)ccc1N=Nc1cc(S(=O)(=O)O)c2ccccc2c1N`: the Potency entry was “inactive”.
In the case of `O=S(=O)(O)c1ccccc1/C=C/c1ccc(-c2ccc(/C=C/c3ccccc3S(=O)(=O)O)cc2)cc1`, the Potency result was “inactive”.
Still for that read-out and setting: with `O=C(O)c1cc(=O)c2ccccc2o1` the entry was “inactive”; with `CN1CCCCC1CCN1c2ccccc2Sc2ccc(S(C)=O)cc21` (stereo not given), “inactive”.
`Nc1nc(-c2ccccc2)cs1`: the Potency entry was “inactive”.
Consider `CCCCCCCC`, for which the Potency result was “inactive”.
Same read-out and setting: with `COCCOc1cc2cc(C(=O)NC3CCN(C(C)C)CC3)n(CC(=O)Nc3ccc(Cl)cn3)c2cn1` the entry was “inactive”.
As for `CCCCCCCC/C=C\CCCCCCCCN`, the Potency entry was “inactive”.
Take `COc1ccc(-c2coc3cc(O)ccc3c2=O)cc1`: the Potency entry is “inactive”.
Turning to `Cc1cc(-n2nc3ccc(Cl)cc3n2)c(O)c(C(C)(C)C)c1`, the Potency entry is “inactive”.
Turning to `O=S(=O)(O)c1ccc(Nc2nc(Nc3ccc(/C=C/c4ccc(Nc5nc(Nc6ccc(S(=O)(=O)O)cc6)nc(N(CCO)CCO)n5)cc4S(=O)(=O)O)c(S(=O)(=O)O)c3)nc(N(CCO)CCO)n2)cc1`, the Potency result was “inactive”.
In the case of `Clc1sc(Cl)c(Cl)c1Cl`, the Potency result was “inactive”.
With `C=C(C)c1cccc(C(=C)C)c1`, the Potency entry is “inactive”.
Take `CC1=Nc2ccccc2C1(C)C`: the Potency result is “inactive”.
In the case of `CCC(CC)(CC(=O)Nc1cccc(/C=C/c2nc(C3CCC3)cs2)c1)C(=O)O`, the Potency entry is “inactive”.
Still for that read-out and setting: with `CC(C)(C)c1ccc(C(O)CCCN2CCC(C(O)(c3ccccc3)c3ccccc3)CC2)cc1` (stereo not given) the entry was “inactive”; with `COC(C)=O`, “inactive”.
For the compound `CCCCCc1ccc(Cl)cc1`, the Potency entry was “inactive”.
For `CCCCN(CCCC)CC(O)c1cc(Cl)cc2c1-c1ccc(Cl)cc1/C2=C/c1ccc(Cl)cc1` (stereo not given), the Potency result was “inactive”.
Consider `CC(C)(C)C1CCC(=O)CC1`, for which the Potency result is “inactive”.
As for `OC/C=C/CO`, the Potency result is “inactive”.
The same measure, in the same setting: with `CC(CCc1ccccc1)NCC(O)c1ccc(O)c(C(N)=O)c1` (stereo not given) the entry was “inactive”; with `Nc1ccc(C(=O)O)c(O)c1`, “inactive”.
On the same count and under the same terms, with `CC(C)NC[C@@H](O)COc1ccc(CC(N)=O)cc1` the entry was “inactive”.
As for `NC[C@H]1O[C@H](O[C@H]2[C@H](O[C@@H]3O[C@H](CO)[C@@H](O)[C@H]3O)C(O)[C@H](N)C[C@@H]2N)[C@H](N)[C@@H](O)[C@@H]1O` (stereo not given in full), the cytotoxicity is -7.77% [at 6.97 µM].
In the case of `Cc1c(F)c(N2CCNC(C)C2)cc2c1c(=O)c(C(=O)O)cn2C1CC1` (stereo not given), the Potency result is “inactive”.
In the case of `CCc1ccc(Br)cc1`, the Potency result was “inactive”.
`Cc1ccc(O)c(N)c1`: the Potency result was “inactive”.
As to `CC(N=C(NC#N)Nc1ccncc1)C(C)(C)C` (stereo not given), the Potency result is “inactive”.
On the same count and under the same terms, with `Nc1ccc(Oc2ccc(Cl)cc2)cc1` the entry was “inactive”.
